For seven compounds, Potency, outcome and max response results are on record in PubChem BioAssay (Tox21).

Test [1] is described as follows: A CellTox Green Cytotoxicity Assay to monitor cytotoxicity in HEK293 cells - 40 hour (AID 1224871). Further: nearly all actives have a fitted effect of over 45% in size. In a few lines:
(§1)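 Cytotoxicity was tracked continuously in HEK293 cells by a DNA-binding dye excluded from viable cells. Compounds were transferred in DMSO 5 h after seeding; fluorescence was recorded at intervals up to 40 h.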

A short description of test [2]: qHTS RealTime-Glo MT Cell Viability Assay in HEK293 cells - 16 hour (AID 1224872). Further: top concentration of the series differs between compounds; nearly all actives have a fitted effect of over 50% in size. The essentials: (§2)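 Assay medium contained NanoLuc luciferase plus cell-permeant prosubstrate, added with HEK293 cells at 600 cells/well. After 5 h at 37 C/5% CO2 compounds were added; plates stayed at 37 C for 40 h with serial luminescence reads.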
Background: Quantitative high-throughput screening tests each substance at several concentrations.

Test [3] can be described thus: qHTS RealTime-Glo MT Cell Viability Assay in HepG2 cells - 8 hour (AID 1224873). Further: nearly all actives have a fitted effect of over 55% in size. The essentials:
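Real-time viability: cells seeded at 600 per well together with NanoLuc and cell-permeant prosubstrate, compounds added after 5 h incubation. Luminescence tracked at 0, 8, 16, 24, 32 and 40 h of exposure.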

Test [4] in a line: qHTS RealTime-Glo MT Cell Viability Assay in HEK293 cells - 40 hour (AID 1224874). Further: nearly all actives have a fitted effect of over 50% in size. The settings on record: RealTime-Glo luminescence; max response: active compounds read low. In a few lines:
(§3)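 Nonlytic bioluminescent viability monitoring. HEK293 at 600 cells/well with reagent; 5 h settle; compound transfer by pintool; plates held at 37 C and read at set time points.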

The nature of test [5]: A CellTox Green Cytotoxicity Assay to monitor cytotoxicity in HepG2 cells - 16 hour (AID 1224876). Further: nearly all actives have a fitted effect of over 45% in size. In a few lines: (§4)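 Real-time, homogeneous cytotoxicity readout: dead-cell DNA staining by CellTox Green in HepG2 monolayers, fluorescence measured at timed intervals up to 40 h of continuous compound exposure.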
A short description of test [6]: A CellTox Green Cytotoxicity Assay to monitor cytotoxicity in HepG2 cells - 24 hour (AID 1224878). Further: nearly all actives have a fitted effect of over 45% in size. In a few lines: as §4
Test [7] is described as follows: A CellTox Green Cytotoxicity Assay to monitor cytotoxicity in HepG2 cells - 40 hour (AID 1224879). Further: nearly all actives have a fitted effect of over 40% in size. Further: potency means the concentration at half of the fitted maximal effect. In a few lines: as §4
Test [8] can be described thus: qHTS RealTime-Glo MT Cell Viability Assay in HEK293 cells - 0 hour (AID 1224880). Further: top concentration of the series differs between compounds; nearly all actives have a fitted effect of over 45% in size. The essentials:
as §3

Test [9] can be described thus: A CellTox Green Cytotoxicity Assay to monitor cytotoxicity in HEK293 cells - 32 hour (AID 1224881). Further: nearly all actives have a fitted effect of over 40% in size. In a few lines: as §1
Test [10] in a line: A CellTox Green Cytotoxicity Assay to monitor cytotoxicity in HepG2 cells - 0 hour (AID 1224882). Further: nearly all actives have a fitted effect of over 35% in size. The essentials: as §4
Test [11] can be described thus: A CellTox Green Cytotoxicity Assay to monitor cytotoxicity in HepG2 cells - 32 hour (AID 1224883). Further: nearly all actives have a fitted effect of over 50% in size. The essentials:
as §4

Test [12] in a line: A CellTox Green Cytotoxicity Assay to monitor cytotoxicity in HEK293 cells - 8 hour (AID 1224884). Further: nearly all actives have a fitted effect of over 35% in size. The essentials:
as §1

Test [13] can be described thus: qHTS RealTime-Glo MT Cell Viability Assay in HepG2 cells - 16 hour (AID 1224885). Further: nearly all actives have a fitted effect of over 50% in size. The essentials: (§5)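 qHTS, HepG2, 600 cells/well, RealTime-Glo (NanoLuc + prosubstrate) added with cells; 5 h preincubation; DMSO compound addition; 37 C; luminescence at 0/8/16/24/32/40 h.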
A short description of test [14]: qHTS RealTime-Glo MT Cell Viability Assay in HEK293 cells - 24 hour (AID 1224886). In a few lines: as §2
The nature of test [15]: qHTS RealTime-Glo MT Cell Viability Assay in HEK293 cells - 8 hour (AID 1224887). The essentials: as §3
The nature of test [16]: A CellTox Green Cytotoxicity Assay to monitor cytotoxicity in HEK293 cells - 16 hour (AID 1224888). Further: nearly all actives have a fitted effect of over 35% in size. The essentials:
as §1

Test [17] in a line: qHTS RealTime-Glo MT Cell Viability Assay in HepG2 cells - 0 hour (AID 1224889). Further: nearly all actives have a fitted effect of over 50% in size. In a few lines: as §5
The nature of test [18]: A CellTox Green Cytotoxicity Assay to monitor cytotoxicity in HepG2 cells - 8 hour (AID 1224890). Further: nearly all actives have a fitted effect of over 45% in size. In a few lines: as §4
Test [19] is described as follows: A CellTox Green Cytotoxicity Assay to monitor cytotoxicity in HEK293 cells - 24 hour (AID 1224875). In a few lines: as §1
The nature of test [20]: qHTS RealTime-Glo MT Cell Viability Assay in HepG2 cells - 32 hour (AID 1224877). Further: nearly all actives have a fitted effect of over 55% in size. In a few lines:
as §5

A number with no mark means an inactive call. Results filed as inconclusive are left out. The source made the active and inactive calls. The call rests on the fitted dose curve; in most records, active means well fitted curve in the direction sought with a large enough effect in the repeat runs; inconclusive means weak or mixed curves; inactive means no such curve, though single readings can be large; an effect the other way counts as inactive or inconclusive.
On the % scale 0 is the no-effect control and ±100 the full control effect.

In the case of `CS(=O)(=O)c1ccc([C@@H](O)[C@@H](CF)NC(=O)C(Cl)Cl)cc1`, the Potency entry in test [1], in test [2], in test [5], in test [6], in [7] and in test [9] was “inactive” each time. In addition, the Potency entry in [10], in test [11], in test [12], in [14], in test [15] and in test [16] was “inactive” throughout. For the same compound, the Potency result in test [17] and in [18] was “inactive” each time. Moreover, the call in test [3], in test [8] and in test [13] was inactive. The max response in test [4] was 11.3%.
In the case of `CC(C)C1=CC2=CC[C@@H]3[C@](C)(CCC[C@@]3(C)C(=O)O)[C@H]2CC1`, the Potency entry in test [1], in [2], in test [19], in test [5], in test [20] and in test [6] was “inactive” each time. Moreover, the Potency entry in test [7], in test [9], in test [10], in test [12], in test [14] and in test [15] was “inactive” in each case. Also, the Potency entry in test [16], in test [17] and in [18] was “inactive” in each case. In test [4], the max response is 3.7%. The call in test [13] was inactive.
With `CCCCC(CC)COC(=O)COc1cc(Cl)c(Cl)cc1Cl` (stereo unspecified), the Potency entry in test [1], in [2], in [19], in test [5], in test [20] and in test [6] was “inactive” each time. Further, the Potency entry in test [7], in test [9], in test [10], in test [11], in test [12] and in test [14] was “inactive” in each case. Besides, the Potency entry in test [15], in test [16], in [17] and in [18] was “inactive” in each case. Also, the max response in test [4] was -3.13%. Also, the result in test [8] and in test [13] was inactive.
As for `CCN1CC(CCN2CCOCC2)C(c2ccccc2)(c2ccccc2)C1=O` (stereo unspecified), the Potency result in test [1], in [2], in [19], in test [5], in [20] and in [6] was “inactive” each time. The Potency result in test [7], in [9], in test [10], in [11], in [12] and in test [14] was “inactive” throughout. Besides, the Potency entry in [15], in test [16], in [17] and in test [18] was “inactive” in each case. Also, the max response in test [4] is 20.2%. Besides, the compound was classed as inactive in test [8] and in [13].
On to `CCN(CC)CCOc1ccc(Cc2ccccc2)cc1`, for which the Potency entry in test [1], in test [2], in test [19], in test [20], in test [9] and in test [10] was “inactive” throughout. Further, the Potency entry in test [12], in test [15], in test [16], in test [17] and in test [18] was “inactive” each time. Also, the call in test [3], in test [8] and in test [13] was inactive. In addition, the Potency in [7] is 26.8 µM (active).
For the compound `COC(=O)/C=C(/C)N`, the Potency entry in test [1], in [2], in [19], in test [5], in test [20] and in test [6] was “inactive” each time. For the same compound, the Potency result in [7], in test [9], in test [10], in test [12], in test [14] and in test [15] was “inactive” each time. The Potency entry in test [17] and in test [18] was “inactive” throughout. In addition, in test [4], the max response was 5.09%. Besides, the call in test [8] and in test [13] was inactive.
Take `Nc1cccc(S(=O)(=O)O)c1`: the Potency entry in test [1], in test [2], in test [19], in test [5], in test [20] and in [6] was “inactive” throughout. For the same compound, the Potency entry in test [7], in [11], in [12], in test [14], in test [15] and in test [16] was “inactive” each time. The Potency result in test [18] is “inactive”. The max response in [4] was 3%. The call in test [8] and in test [13] was inactive.
